# Assay outcomes: PubChem BioAssay, National Center for Advancing Translational Sciences (NCATS)
# HT1080 IDH1KD tx = kills HT-1080 cells with IDH1 knockdown; HT-1080 IDH1 knockdown viability, ATP luminescence, 48 h; Potency, µM (top dose mostly 46.1 µM), for the others: at the top dose activity, negative = toxicity, usual class: cytotoxic; hit rate 2% among 360,000;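 note: 0% = DMSO wells and -100% = cell-free medium wells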
#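 Cytotoxicity counter-line: IDH1KD HT-1080, 48 h, CellTiter-Glo. Curves classed by r2, magnitude and activity.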
# ATXN2 expr inh = reduces ATXN2 reporter expression in HEK-293 cells. HEK-293 ATXN2-luciferase reporter, luminescence, 24 h. Potency, µM (top dose mostly 57 µM), for inactives: at the highest dose activity change, negative = inhibition, usual class: inhibitors. hit rate 0.72% among 360,000. AID 1745845; note: % is set by controls: 0 for no effect and ±100 for the full control effect; nearly all actives have a fitted effect of over 55% in size
#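 ATXN2-luciferase reporter cells (luciferase flanked by upstream and downstream ATXN2 gene portions) were treated 24 h at 37 °C with compounds at up to 57 uM. SteadyGlo luminescence gave expression; GF-AFC fluorescence gave viability.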
# HT1080NT lethal = kills 2HG-producing HT-1080-NT fibrosarcoma cells; HT-1080-NT fibrosarcoma viability, CellTiter-Glo ATP luminescence, 48 h; Potency, µM (top dose mostly 46.1 µM), for the others: top-dose activity, negative = less viability, actives largely listed as cytotoxic; hit rate 1.6% among 360,000;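 note: NT is the 2HG producing partner of a matched IDH1 knockdown line; 0% = DMSO-treated cells and -100% = media-only wells without cells; nearly all actives have a fitted effect of over 55% in size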
#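 Compounds were tested in concentration-response format on HT-1080-NT cells for 48 hours at 37 degrees C. Cell viability came from CellTiter-Glo luminescence; curves were classified by r2, response magnitude and activity.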
# HepG2 tox = HepG2 cytotoxicity, counter-screen for TGF-b inhibitors. HepG2 CAGA-GFP viability, ATP luminescence, 18 h. Potency, µM (titrated, usually from 46.1 µM), for inactives: at the top dose activity change, negative = cytotoxicity, hits mostly cytotoxic. hit rate 0.76% among 410,000. AID 588856
#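 CellTiter-Glo luminescence gave cytotoxicity after 18 hours at 37 degrees C. The cells were HepG2 CAGA-GFP in 1% FBS DMEM, stimulated with 500 pg/mL TGF-beta after compound addition. %Activity was normalised to no-cell wells (complete cell-killing) and DMSO (no toxicity), and curves were fitted and classified.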
# TGFb inhibitor = blocks TGF-b signaling | HepG2 CAGA-GFP TGF-b/SMAD3 reporter, GFP fluorescence, 18 h; TGF-beta stimulated, 500 pg/mL final | Potency, µM (top dose mostly 46.1 µM), for inactives: at the top dose activity, negative = inhibition, hits mostly inhibitors | hit rate 1.2% among 410,000; note: % is set by controls: 0 for no effect and ±100 for the full control effect; nearly all actives have a fitted effect of over 65% in size
#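 First, reporter cells (HEPG2 CAGA-GFP) rested 2 h at 37 degrees C. Next, compounds were pinned in and TGF-beta added to 500 pg/mL final. After 18 h, GFP was imaged per cell and summed per well.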
# S2 tox = cell viability loss in ATXN counter-screen | S2 cells (HEK-293 line with an ATXN2-luciferase reporter) viability, CellTiter-Fluor protease fluorescence, 24 h | Potency, µM (series often up to 56.7 µM), hits mostly cytotoxic | hit rate 0.49% among 400,000 | AID 651635; note: nearly all actives have a fitted effect of over 40% in size
# Numbers without * were called inactive; i = inactive; ? = inconclusive; · = not tested or not shown; [ ] = remark or other dose. Most compounds without a hit are left out; they make up all but 3.8% or so of the library. Calls come from the whole dose curve; as a rule, active = well fitted curve in the direction sought with a large enough effect; inconclusive = small, poorly fitted or top-dose-only effect, or another doubt; inactive = no such curve, though single readings can be large; an effect the other way counts as inactive or inconclusive. Potency is the fitted concentration of half-maximal effect.
SMILES,HT1080 IDH1KD tx,ATXN2 expr inh,HT1080NT lethal,HepG2 tox,TGFb inhibitor,S2 tox
CCOc1ccccc1-c1nn2c(Cc3ccccc3)nnc2s1,?,-12%,-27%,13µM*,?,i
CCOC(=O)C1=C[C@@H](C2CCCCC2)N(S(=O)(=O)c2ccc([N+](=O)[O-])cc2)[C@H]1c1ccccc1,8.2µM*,-19%,?,-10%,?,?
O=C(NC1CCN(Cc2ccccc2)CC1)c1ccc2c(c1)[nH]c(=O)n2Cc1ccc(F)cc1,-13%,-27%,15µM*,-2%,?,i
CC1=NN(c2ccccc2)C(=O)C1N=Nc1ccccc1 (stereo not drawn),3%,82%,22%,-14%,0%,i
COc1cc(/C=C2\SC(N)=NC2=O)ccc1O,18µM*,?,?,-1%,?,?
CC(C)n1c(-c2ccc(N(C)C)cc2)nc2ccccc21,10%[9.24 µM],52%,-21%,-53%,?,?
CC(=O)N1CCc2cc(Br)cc(S(=O)(=O)CCC(=O)N3CCN(c4ccccc4Cl)CC3)c21,·,4%,·,1%,?,i
CC(=NNC(=S)N1CCCCCC1)c1cccc2cccnc12,?,?,-8%,14%,2.2µM*,?
Cc1cccc(NC(=S)NC(=O)/C=C/c2ccco2)c1,?,8%,?,-10%,-11%,i
COc1ccccc1CN(Cc1nc2ccccc2c(=O)[nH]1)C(=O)Nc1ccc(C)cc1,-23%,46%,0%,-7%,-7%,i
O=C(Nc1ccc(N2CCOCC2)c(S(=O)(=O)Nc2ccccc2Cl)c1)c1ccccc1,-13%,-24%,-16%,-23%,-18%,i
CCN(CC)CCOC(=O)/C=C/c1ccccc1,0%,·,1%,-18%,-15%,i
COc1ccc(-c2cn[nH]c2-c2ccc(OCC(=O)NN)cc2O)cc1OC,-25%,10%,?,2%,5%,i
COc1ccc(Cn2c(O)c(/C=N/NC(=O)c3cccnc3)c3ccccc3c2=O)cc1,21µM*,?,?,8%,?,·
COc1ccc(CCN2C(=O)N(c3ccc(C)cc3)C(=O)C2CC(=O)Nc2ccc(F)cc2)cc1 (stereo not drawn),·,5%,·,-25%,?,i
CC(C)(C)OC(=O)NCCCC[C@@H](C(=O)NCCCCCCCCCCC(=O)N1CCN(C(=O)OC(C)(C)C)CC1)n1cc(CCO)nn1,-21%,?,-24%,-14%,?,35µM*
CC1(Cc2ccc(C(F)(F)F)o2)C(=O)Nc2cc(-c3ccc(F)cc3F)ccc21 (stereo not drawn),?,?,?,20µM*,?,?
COc1ccccc1-n1c(=O)oc2ccc(Cl)cc2c1=O,2.9µM*,-26%,2.9µM*,-16%,?,?
O=C(Nc1ccc([N+](=O)[O-])cc1)N1CCc2ccccc2C1,12µM*,23%,-2%,-16%,-4%,i
O=C(O)c1ccc(NC2=C(Cl)C(=O)c3ccccc3C2=O)cc1,-16%,4.5µM*,-10%,-23%,?,10µM*
CC(=O)Nc1ccc2c(c1)Cc1ccc(Cl)cc1-2,-17%,11%,-10%,-17%,0%,i
CCOc1ccc(CCNC(=O)CCc2cn(Cc3ccc(C)cc3)c3ccccc23)cc1,·,·,·,-42%,?,·
c1ccc(CNc2ncnc3c2ncn3Cc2ccccc2)cc1,·,·,·,-2%,-7%,·
Cc1ccccc1NC(=O)CC1NCCNC1=O (stereo not drawn),·,5%,·,4%,7%,i
Nc1c(Br)cc(Br)c2cccnc12,·,·,·,8%,0%,·
